About 79,000 compounds went through this panel and 15% of them were active in at least one assay; those are over-represented in the sample as a whole. A number with no mark means an inactive call. Active and inactive are the calls of the source. Rule as the data show it: active = growth inhibition above about 70%; inactive = the rest.
Assay: NCI Yeast Anticancer Drug Screen. Data for the sgs1 mgt1 strain (AID 161);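 also: 0% = growth of cultures given vehicle only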
Settings: S. cerevisiae sgs1 mgt1 strain, at 50.0 µM, stronger effect = higher value
Summary of the method: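 Percent growth inhibition was derived by comparing compound-exposed mutant yeast with vehicle-exposed cultures. The strain carries alterations in DNA damage repair.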

Row | Structure (SMILES) | growth inhibition
1 | Cc1cc(C)cc(C(=O)NCc2ccc[n+]([O-])c2)c1 | -6.35%
2 | CC(C)(C)OC(=O)N[C@H]1CCN(C2CCCCC2)C1=O | -22.1%
3 | Cc1ccc(S(=O)(=O)N2CCCCC2)cc1 | 38.3%
4 | Cc1cc(C)c(C(=O)OCCN(C)C)c(C)c1 | 9.9%
5 | C[N+]12C=CC=C1C(N1CCCC1)c1sc(-c3ccc(Cl)cc3)cc12 (stereo not given) | 22%
6 | O=C(c1cccs1)N(C(=S)N1CCN(c2ccccc2)CC1)c1ccccc1 | 4.55%
7 | CCCCCCOC(=O)c1cccc(C)c1 | 5.8%
8 | COc1ccc(C(c2cc3c(cc2O)OCO3)N2CCOCC2)c(OC)c1 (stereo not given) | 4.15%
9 | O=C1CN(c2cccc(Cl)c2)C(=O)CN1CCN1CC(=O)N(c2cccc(Cl)c2)CC1=O | -19.6%
10 | CCOC(=O)C1CC(C)c2[nH]c3ccccc3c21 (stereo not given) | -5.15%
11 | CC(=O)N(C)Nc1ccccc1 | 17.9%
12 | N#CCCOCC(COCCC#N)(COCCC#N)COCCC#N | -7.55%
13 | Oc1ccc(-c2ccc(Br)cc2)cc1 | -14.4%
14 | CCOC(=O)C(CCSC)(CCN(C)Cc1ccccc1)C(=O)OCC | -6.9%
15 | CCCNC(=S)NN1C2CSC1CS2 | -1.35%
16 | O=c1[nH]c(=O)n(C2CC(O)C(CO)O2)cc1Cl (stereo not given) | 2.9%
17 | O=C1C=CC(=O)C1 | 3.15%
18 | O=C(Cc1cc[n+]([O-])cc1)C(=O)Nc1cc(Cl)c(Cl)cc1Cl | -21.5%
19 | COc1cc2cnc(-c3ccncc3)c(N)c2cc1OC | -11.6%
20 | O=C1c2cc([N+](=O)[O-])ccc2-c2c(I)cccc21 | -5.35%

Row | Structure (SMILES) | growth inhibition
21 | NC(=O)C(CCN1CCCCC1)c1ccccc1 (stereo not given) | 7.75%
22 | C[C@@]12CCC3C1C=C1C(=O)c4cc(O)ccc4C(=O)[C@]1(O2)[C@@]3(C)C=O | 78.8% (active)
23 | O=C(/C=C/c1ccc(F)c(F)c1)OCCc1ccccc1 | 32.7%
24 | Cc1ccc(C)c(NC(=O)C(=O)C(C2C(C)CC(=O)C2CC(=O)O)[N+](=O)[O-])c1 (stereo not given) | -8.05%
25 | CC1=NN(c2nc(N)nc(CCl)n2)CC1 | 8.15%
26 | Cc1ccc(C)c(NC(=O)Nc2cccc(Cl)c2)c1 | -5.85%
27 | O=C(c1ccc2c(c1)C(=O)OC2=O)c1ccc2c(c1)C(=O)OC2=O | -17.8%
28 | O=C(O)C(CCCN1C(=O)c2ccccc2C1=O)N1C(=O)c2ccccc2C1=O (stereo not given) | -12.3%
29 | Cc1nc(CCCCCCCC(=O)O)ccc1O | -10.6%
30 | C=CC(O)CCCCCC (stereo not given) | -22.4%
31 | O=C(O)C#Cc1cccc(Cl)c1 | -14.1%
32 | Cn1c(=O)c2c(=O)n3ccccc3nc2n(C)c1=O | 72.1% (active)
33 | COC(=O)c1cnc2nc(N3CCOCC3)[nH]n2c1=O | -1.25%
34 | N#Cc1c(/C=C/c2ccccc2)c2c([nH]c1=S)CCCCC2 | 16.1%
35 | O=c1[nH]cnc2ncnn12 | 9.65%
36 | CCOC(=S)SCc1ccc([N+](=O)[O-])cc1 | 27.8%
37 | NC(=O)Cc1cc2c(cc1CO)OCO2 | 2.45%
38 | Nc1c(Br)c(Cl)c(Br)c2c1-c1ccc(Cl)cc1C2 | -1.4%
39 | N#CC1CC=CCN1CCc1ccccc1 (stereo not given) | -4.95%
40 | Clc1cccc2c(SCCCCCSc3c4ccccc4nc4c(Cl)cccc34)c3ccccc3nc12 | -22.4%

Assay: NCI Yeast Anticancer Drug Screen. Data for the cln2 rad14 strain (AID 165);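 also: 0% = growth equal to vehicle treated cultures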
Settings: S. cerevisiae cln2 rad14 strain, at 50.0 µM, stronger effect = higher value
Summary of the method: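 Strain: cln2 rad14 yeast, altered in cell cycle control and DNA damage repair. Read-out: growth inhibition vs vehicle.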

Row | Structure (SMILES) | growth inhibition [%]
41 | Cc1cc(C)cc(C(=O)NCc2ccc[n+]([O-])c2)c1 | -11.9
42 | CC(C)(C)OC(=O)N[C@H]1CCN(C2CCCCC2)C1=O | 7.75
43 | Cc1ccc(S(=O)(=O)N2CCCCC2)cc1 | -26.1
44 | Cc1cc(C)c(C(=O)OCCN(C)C)c(C)c1 | -5.25
45 | C[N+]12C=CC=C1C(N1CCCC1)c1sc(-c3ccc(Cl)cc3)cc12 (stereo not given) | 7.3
46 | O=C(c1cccs1)N(C(=S)N1CCN(c2ccccc2)CC1)c1ccccc1 | -7.8
47 | CCCCCCOC(=O)c1cccc(C)c1 | -35
48 | COc1ccc(C(c2cc3c(cc2O)OCO3)N2CCOCC2)c(OC)c1 (stereo not given) | -25.9
49 | O=C1CN(c2cccc(Cl)c2)C(=O)CN1CCN1CC(=O)N(c2cccc(Cl)c2)CC1=O | -7.8
50 | CCOC(=O)C1CC(C)c2[nH]c3ccccc3c21 (stereo not given) | -25
51 | CC(=O)N(C)Nc1ccccc1 | -7.4
52 | N#CCCOCC(COCCC#N)(COCCC#N)COCCC#N | 10
53 | Oc1ccc(-c2ccc(Br)cc2)cc1 | -2
54 | CCOC(=O)C(CCSC)(CCN(C)Cc1ccccc1)C(=O)OCC | -0.9
55 | CCCNC(=S)NN1C2CSC1CS2 | -33.2
56 | O=c1[nH]c(=O)n(C2CC(O)C(CO)O2)cc1Cl (stereo not given) | 11.8
57 | O=C1C=CC(=O)C1 | -0.3
58 | O=C(Cc1cc[n+]([O-])cc1)C(=O)Nc1cc(Cl)c(Cl)cc1Cl | -17.1
59 | COc1cc2cnc(-c3ccncc3)c(N)c2cc1OC | 24.6
60 | O=C1c2cc([N+](=O)[O-])ccc2-c2c(I)cccc21 | 5.75

Row | Structure (SMILES) | growth inhibition [%]
61 | NC(=O)C(CCN1CCCCC1)c1ccccc1 (stereo not given) | 9.5
62 | C[C@@]12CCC3C1C=C1C(=O)c4cc(O)ccc4C(=O)[C@]1(O2)[C@@]3(C)C=O | 51.1
63 | O=C(/C=C/c1ccc(F)c(F)c1)OCCc1ccccc1 | 28.9
64 | Cc1ccc(C)c(NC(=O)C(=O)C(C2C(C)CC(=O)C2CC(=O)O)[N+](=O)[O-])c1 (stereo not given) | 10.8
65 | CC1=NN(c2nc(N)nc(CCl)n2)CC1 | 21.9
66 | Cc1ccc(C)c(NC(=O)Nc2cccc(Cl)c2)c1 | -4.95
67 | O=C(c1ccc2c(c1)C(=O)OC2=O)c1ccc2c(c1)C(=O)OC2=O | 6.1
68 | O=C(O)C(CCCN1C(=O)c2ccccc2C1=O)N1C(=O)c2ccccc2C1=O (stereo not given) | -13.8
69 | Cc1nc(CCCCCCCC(=O)O)ccc1O | -9.35
70 | C=CC(O)CCCCCC (stereo not given) | -5.1
71 | O=C(O)C#Cc1cccc(Cl)c1 | -9.9
72 | Cn1c(=O)c2c(=O)n3ccccc3nc2n(C)c1=O | 68.4
73 | COC(=O)c1cnc2nc(N3CCOCC3)[nH]n2c1=O | 4.1
74 | N#Cc1c(/C=C/c2ccccc2)c2c([nH]c1=S)CCCCC2 | 26.8
75 | O=c1[nH]cnc2ncnn12 | 19.2
76 | CCOC(=S)SCc1ccc([N+](=O)[O-])cc1 | 18.6
77 | NC(=O)Cc1cc2c(cc1CO)OCO2 | 7.9
78 | Nc1c(Br)c(Cl)c(Br)c2c1-c1ccc(Cl)cc1C2 | -19.9
79 | N#CC1CC=CCN1CCc1ccccc1 (stereo not given) | 42.5
80 | Clc1cccc2c(SCCCCCSc3c4ccccc4nc4c(Cl)cccc34)c3ccccc3nc12 | -33.5

From PubChem BioAssay (NCI)
